Reference: PubChem BioAssay (NCI)
About 79,000 compounds went through this panel and 15% of them were active in at least one assay; those are over-represented in the sample as a whole. A number with no mark means an inactive call. Activity calls are given as the source filed them. Rule as the data show it: active = growth inhibition above about 70%; inactive = the rest.

test: NCI Yeast Anticancer Drug Screen. Data for the cln2 rad14 strain (AID 165);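 also: 0% = growth equal to vehicle treated cultures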; details: S. cerevisiae cln2 rad14 strain, at 50.0 µM, stronger effect = higher value
In short: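 Yeast carrying cln2 and rad14 alterations (cell cycle control and DNA damage repair) were exposed to compounds. Growth inhibition was measured against vehicle-treated controls.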

First: CC1=C(CCC(C)CO)OC2CC3C4CCC5CC(O)CCC5(C)C4CCC3(C)C12 (stereo not given)
Second: C=C(C(=O)O)C1CC[C@@]2(C)CC(O)CC(=C)C2C1 (stereo not given in full)
The growth inhibition of the first is lower: -1.9% for the first, 5.3% for the second.

First: COC(=O)c1nc(N)nc(C(=O)OC)c1C(=O)c1ccc(Cl)c(Cl)c1
Second: O=S(=O)(SSS(=O)(=O)c1ccc(Cl)c(Cl)c1)c1ccc(Cl)c(Cl)c1
The growth inhibition of the first is lower: -5.05% for the first, -3.45% for the second.

Compared with `CNC(=O)OCc1c(COC(=O)NC)c(-c2ccccc2)n(-c2ccccc2)c1C`, `O=c1c(O)c(-c2ccccc2)oc2c(CP(=O)(O)O)cccc12` is lower in growth inhibition: 37.9% for the first, -12.5% for the second.

Compared with `C=C(C)COC(=O)COc1ccc(Cl)cc1`, `COC(=O)c1ccc(SCCC(=O)CO)cc1` is higher in growth inhibition: 0.45% for the first, 5.35% for the second.

Compared with `CCCNC(=S)/N=C\c1c(O)c2ccccc2oc1=O`, `CCCCOC(=O)CNC(=O)c1ccc(C)c(OCc2ccccc2)c1[N+](=O)[O-]` is lower in growth inhibition: -0.45% for the first, -19.6% for the second.

Going from `CCOC(=O)/C(C)=C1\N=C(c2ccccc2)OC(=NC2CCCCC2)N1C1CCCCC1` to `CCOC(=O)/C(C)=C(/C)Nc1ccccc1`, the growth inhibition falls from 17.9% to -28.9%.

Going from `O=C(CNC(=O)c1ccccc1)Nc1ccc([N+](=O)[O-])cc1` to `CCNC(=O)CCN(C(=O)O)S(=O)(=O)c1ccc(NC(=O)c2ccccc2)cc1`, the growth inhibition falls from 26.8% to 0.25%.

Compared with `Nc1ccc(Nc2c3ccccc3nc3ccccc23)cc1`, `S=C(Nc1ccccc1)Nc1ccc(NC(=S)Nc2ccccc2)cc1` is lower in growth inhibition: 10.3% for the first, -4.95% for the second.

Going from `CC(C)(N=NC(C)(C)C(=O)NCCO)C(=O)NCCO` to `CCOC(=O)c1nc(C)oc1C(=O)OCC`, the growth inhibition falls from 19.7% to -13.9%.

First: CC(=O)c1ccc2ccccc2c1
Second: O=C(NO)Oc1cccc2ccccc12
The growth inhibition of the first is lower: 2.75% for the first, 6.75% for the second.

First: Cc1ccc(CSCc2c(CSCc3ccc(C)cc3)c(CSCc3ccc(C)cc3)c(CSCc3ccc(C)cc3)c(CSCc3ccc(C)cc3)c2CSCc2ccc(C)cc2)cc1
Second: O=C(OCC1OC(n2nc(SCc3ccccc3)c(=S)[nH]c2=O)C(OC(=O)c2ccccc2)C1OC(=O)c1ccccc1)c1ccccc1 (stereo not given)
The growth inhibition of the first is higher: 29.8% for the first, -46.9% for the second.

First: O=C1/C(=C/c2ccccc2)N=C2Sc3c(nc[nH]c3=O)N12
Second: Cc1cc(=O)c2cc(-c3ccccc3)ccc2[nH]1
The growth inhibition of the first is lower: -7.25% for the first, 0.05% for the second.

First: O=C(O)CCC(=O)Nc1ccccc1C(=O)O
Second: O=C(CC(=O)Nc1ccccc1)N/N=C/c1cc(N=Nc2ccc(Br)cc2)ccc1O
The growth inhibition of the first is lower: 0.15% for the first, 4.65% for the second.

Compared with `CC(C)OP(=O)(OC(C)C)c1ccc2c(c1)OCCOCCOCCOCCO2`, `Cc1ccc(C(C)C)c(OCC2=NCCN2C)c1` is lower in growth inhibition: 4.2% for the first, 0.4% for the second.

Going from `O=C1CCC2=NCc3c(ccc4ccccc34)N12` to `CC(Br)C(=O)n1c2ccccc2c2ccccc21` (stereo not given), the growth inhibition rises from -42.9% to -13.8%.

Going from `O=c1c(O)c(O)c1=O` to `O=C1CCNC(=O)N1`, the growth inhibition rises from 0.7% to 21.1%.

Compared with `N#Cc1nc(COCc2ccccc2)oc1N`, `O=c1oc2c(Cl)cc(Cl)cc2cc1-c1nc2ccccc2[nH]1` is higher in growth inhibition: 1.75% for the first, 9.65% for the second.

Going from `COC(=O)c1ccc(/C=C/c2cc(O)ccc2O)cc1` to `CC1(C)NC(=O)N(CCCCCCN2C(=O)NC(C)(C)C2=O)C1=O`, the growth inhibition falls from 44.5% to 6.1%.

First: COC1C2CC3C4(CCC5C6(C)CCCC53C(C14)N(C)C6)CC21CCC23C4C=C5C6=C(CCC5(CC42)C3O1)C1(C)CC(C6)CN(C)C1 (stereo not given)
Second: NCCCOC12CC3CC(CC(C3)C1)C2
The growth inhibition of the first is higher: 15.6% for the first, -50.4% for the second.

`C1OC2OC3OCOC3C2O1` (stereo not given) gave a growth inhibition of -58.2%.

With `O=c1cc(C=Nc2ccc(-c3csc(-c4ccccc4)n3)cc2)[nH]c(=S)[nH]1` the growth inhibition was 97.2% (active).
